Results as given in PubChem BioAssay.
Activity calls are given as the source filed them.

Experiments:
[1] = binders of probe aFSTL3 on microarray, primary screen, stem cell growth factor project, biochemical, small-molecule microarray, fluorescence 635/667 (AID 1064); details: higher = more signal;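 further: measures binding of the biotinylated anti-FSTL3 antibody to printed compounds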
[2] = binders from COS7 lysate, DM2A8 probe, primary screen, torsin A project, cell lysate, small-molecule microarray, fluorescence 635/667 (AID 1065); details: higher = more signal, COS7 lysate expressing mutant human TOR1A
[3] = binders of probe aFGF2 on microarray, primary screen, stem cell growth factor project, biochemical, small-molecule microarray, fluorescence 635/667 (AID 1067); details: higher = more signal;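 further: measures binding of biotinylated aFGF2 protein to printed compounds on slides; z-score merges feature fluorescence and signal-to-noise across triplicate slides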
[4] = binders of probe aFGF10 on microarray, primary screen, stem cell growth factor project, biochemical, small-molecule microarray, fluorescence 635/667 (AID 1071); details: higher = more signal;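 further: score merges 667 nm spot intensity and signal to noise from triplicate slides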
[5] = target: Neurogenic locus notch homolog protein 2 (Homo sapiens) (UniProt Q04721); assay: Notch2 binders on small-molecule microarrays, primary screen, biochemical, small-molecule microarray, 635 nm fluorescence, stem cell growth factors (AID 1073); details: Notch2 binding, higher = more signal
Neurogenic locus notch homolog protein 2 (Homo sapiens), sequence (Q04721 whole entry, looked up, canonical isoform): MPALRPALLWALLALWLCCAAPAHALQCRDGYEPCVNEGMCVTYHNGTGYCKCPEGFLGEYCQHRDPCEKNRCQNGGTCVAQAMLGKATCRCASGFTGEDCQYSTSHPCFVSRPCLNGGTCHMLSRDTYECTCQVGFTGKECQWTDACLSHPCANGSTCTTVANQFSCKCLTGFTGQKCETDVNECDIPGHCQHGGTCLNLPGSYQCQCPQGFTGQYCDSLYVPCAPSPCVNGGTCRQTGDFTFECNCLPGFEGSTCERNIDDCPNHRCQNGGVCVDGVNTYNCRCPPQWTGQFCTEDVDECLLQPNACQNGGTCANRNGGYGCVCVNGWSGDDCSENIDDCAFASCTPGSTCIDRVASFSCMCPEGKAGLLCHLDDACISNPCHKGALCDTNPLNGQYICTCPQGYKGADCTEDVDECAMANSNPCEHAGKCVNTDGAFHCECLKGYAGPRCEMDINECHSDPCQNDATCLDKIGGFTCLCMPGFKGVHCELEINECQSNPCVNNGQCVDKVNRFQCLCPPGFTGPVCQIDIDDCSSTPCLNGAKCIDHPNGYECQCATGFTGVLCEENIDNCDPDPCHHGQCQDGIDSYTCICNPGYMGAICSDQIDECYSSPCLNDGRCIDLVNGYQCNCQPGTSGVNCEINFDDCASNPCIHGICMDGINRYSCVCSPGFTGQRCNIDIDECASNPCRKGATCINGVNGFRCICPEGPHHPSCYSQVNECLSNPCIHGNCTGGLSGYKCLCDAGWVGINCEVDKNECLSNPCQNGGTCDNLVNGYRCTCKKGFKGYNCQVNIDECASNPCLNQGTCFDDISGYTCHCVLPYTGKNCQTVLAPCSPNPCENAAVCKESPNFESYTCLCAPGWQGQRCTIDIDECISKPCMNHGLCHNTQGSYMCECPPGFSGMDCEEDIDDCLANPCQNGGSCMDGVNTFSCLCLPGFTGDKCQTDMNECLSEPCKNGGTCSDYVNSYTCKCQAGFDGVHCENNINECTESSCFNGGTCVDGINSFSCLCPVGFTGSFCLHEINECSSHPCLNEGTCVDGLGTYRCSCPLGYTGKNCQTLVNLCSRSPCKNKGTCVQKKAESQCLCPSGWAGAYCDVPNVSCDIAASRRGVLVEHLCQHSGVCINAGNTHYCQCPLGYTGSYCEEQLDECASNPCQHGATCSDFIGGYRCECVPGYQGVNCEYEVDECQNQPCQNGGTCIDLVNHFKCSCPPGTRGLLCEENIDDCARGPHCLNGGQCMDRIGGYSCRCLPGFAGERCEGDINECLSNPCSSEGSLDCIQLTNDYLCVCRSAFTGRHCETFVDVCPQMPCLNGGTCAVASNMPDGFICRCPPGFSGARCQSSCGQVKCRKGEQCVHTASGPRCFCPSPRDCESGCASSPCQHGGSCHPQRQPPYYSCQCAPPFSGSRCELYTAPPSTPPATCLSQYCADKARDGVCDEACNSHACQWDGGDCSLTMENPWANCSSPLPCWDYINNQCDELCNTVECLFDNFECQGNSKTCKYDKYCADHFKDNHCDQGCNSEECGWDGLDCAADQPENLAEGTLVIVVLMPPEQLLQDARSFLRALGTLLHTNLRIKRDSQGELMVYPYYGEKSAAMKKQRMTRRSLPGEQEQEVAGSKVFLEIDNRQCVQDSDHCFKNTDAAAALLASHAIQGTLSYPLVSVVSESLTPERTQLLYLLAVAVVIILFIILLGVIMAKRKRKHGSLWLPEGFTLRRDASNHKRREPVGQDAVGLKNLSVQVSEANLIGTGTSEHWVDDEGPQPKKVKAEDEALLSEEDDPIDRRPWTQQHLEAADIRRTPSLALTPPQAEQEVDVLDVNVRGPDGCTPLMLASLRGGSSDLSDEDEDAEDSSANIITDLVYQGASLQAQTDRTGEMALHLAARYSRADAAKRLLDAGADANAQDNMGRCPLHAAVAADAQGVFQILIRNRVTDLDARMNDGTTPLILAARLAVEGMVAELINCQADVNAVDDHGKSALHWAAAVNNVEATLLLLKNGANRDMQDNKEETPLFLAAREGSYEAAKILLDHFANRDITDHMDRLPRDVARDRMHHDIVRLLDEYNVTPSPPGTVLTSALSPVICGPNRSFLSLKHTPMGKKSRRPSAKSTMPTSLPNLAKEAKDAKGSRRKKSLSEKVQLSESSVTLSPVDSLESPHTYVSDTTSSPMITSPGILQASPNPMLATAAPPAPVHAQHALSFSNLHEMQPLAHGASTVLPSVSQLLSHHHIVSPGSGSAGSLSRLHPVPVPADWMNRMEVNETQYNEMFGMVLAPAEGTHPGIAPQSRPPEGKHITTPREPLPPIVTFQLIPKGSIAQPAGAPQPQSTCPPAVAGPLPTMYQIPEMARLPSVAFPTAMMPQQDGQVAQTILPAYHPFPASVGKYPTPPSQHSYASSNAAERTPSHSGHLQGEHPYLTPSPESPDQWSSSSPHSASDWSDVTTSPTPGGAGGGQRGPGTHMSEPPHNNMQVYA

[6] = target: Pro-neuregulin-1, membrane-bound isoform (Homo sapiens) (UniProt Q02297); assay: NRG1 binders on small-molecule microarrays, primary screen, psychiatric disease protein project, biochemical, small-molecule microarray, fluorescence 635/667 (AID 1075); details: NRG1 binding, 635 nm fluorescence, higher = more signal;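 further: score combines 667 nm spot fluorescence with signal to noise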
Pro-neuregulin-1, membrane-bound isoform (Homo sapiens), sequence (Q02297 whole entry, looked up, the tested form may be a part, canonical isoform): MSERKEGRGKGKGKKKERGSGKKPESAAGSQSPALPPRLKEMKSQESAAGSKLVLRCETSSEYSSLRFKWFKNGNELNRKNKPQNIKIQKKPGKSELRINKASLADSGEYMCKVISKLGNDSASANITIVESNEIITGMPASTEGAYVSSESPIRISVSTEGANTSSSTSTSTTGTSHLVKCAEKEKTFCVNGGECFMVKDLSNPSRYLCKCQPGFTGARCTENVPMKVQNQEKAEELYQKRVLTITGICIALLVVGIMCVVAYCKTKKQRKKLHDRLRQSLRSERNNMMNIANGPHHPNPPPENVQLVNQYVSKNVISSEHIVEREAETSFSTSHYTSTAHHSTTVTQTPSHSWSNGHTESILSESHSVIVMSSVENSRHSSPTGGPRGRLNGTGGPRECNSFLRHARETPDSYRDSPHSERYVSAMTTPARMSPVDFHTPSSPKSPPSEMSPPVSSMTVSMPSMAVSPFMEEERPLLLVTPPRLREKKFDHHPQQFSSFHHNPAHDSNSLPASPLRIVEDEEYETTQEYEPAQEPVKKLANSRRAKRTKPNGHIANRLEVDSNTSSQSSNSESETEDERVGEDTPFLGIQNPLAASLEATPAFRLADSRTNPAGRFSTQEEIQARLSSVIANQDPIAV

[7] = test system: Neuregulin-1 EGF-like domain; assay: binders of neuregulin-1 EGF-like domain, primary screen, biochemical, small-molecule microarray, 635 nm fluorescence (AID 1081); details: small-molecule microarray binding, higher = more signal;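 further: binding of the protein to compounds printed on small-molecule microarray slides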
[8] = FRG1 promoter luciferase signal modulators, primary screen, FRG1 inhibition for FSHD, cell-based, C2C12 myotubes, firefly/Renilla luciferase, luminescence (AID 1084); details: higher = more signal, called active from +8 up or from −8 down
[9] = binders of probe aFST on microarray, primary screen, stem cell growth factor project, biochemical, small-molecule microarray, fluorescence 635/667 (AID 1086); details: higher = more signal;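 further: score merges 667 nm fluorescence with signal-to-noise of each printed compound spot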
[10] = binders of probe aHhip on microarray, primary screen, stem cell growth factor project, biochemical, small-molecule microarray, fluorescence 635/667 (AID 1087); details: higher = more signal;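 further: score merges spot fluorescence at 667nm with spot signal to noise ratio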
[11] = test system: PRMT1 (protein arginine N-methyltransferase 1); assay: PRMT1 binders on small-molecule microarrays, primary screen, biochemical, small-molecule microarray, 635 nm fluorescence (AID 1088); details: small-molecule microarray binding, higher = more signal;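 further: binding of Prmt1 protein to compounds spotted on small-molecule microarray slides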
[12] = yeast growth modulation, basal conditions, primary screen, YJM789 clinical isolate, OD600, 24 h (AID 1089);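 further: growth of clinical yeast isolate S. cerevisiae YJM 789 seeded 1000 cells per well; test concentration not given here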; details: S. cerevisiae YJM789 growth, higher = more signal, called active from +8 up or from −8 down
[13] = fission yeast growth modulation, primary screen, strain 972, OD600, 24 h, no modulator (AID 1090);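 further: basal condition with compound alone and no growth modifier present; test concentration not given here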; details: S. pombe 972 growth, higher = more signal, called active from +8 up or from −8 down
[14] = S. cerevisiae growth modulation with rapamycin, primary screen, strain BY4716, OD600, 96 h (AID 1091); details: higher = more signal, called active from +8 up or from −8 down; further: test concentration not given here
[15] = target: Torsin-1A-interacting protein 2 (Homo sapiens) (UniProt Q8NFQ8); assay: LULL1 binders on small-molecule microarray, primary screen, cell lysate, human LULL1 lysate, 635/667 nm fluorescence (AID 1092); details: hLULL1 lysate binding, 635 nm fluorescence, higher = more signal;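 further: probe is lysate of COS7 cells overexpressing human LULL1; score merges per-feature 667 nm fluorescence with signal-to-noise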
Torsin-1A-interacting protein 2 (Homo sapiens), sequence (Q8NFQ8 whole entry, looked up): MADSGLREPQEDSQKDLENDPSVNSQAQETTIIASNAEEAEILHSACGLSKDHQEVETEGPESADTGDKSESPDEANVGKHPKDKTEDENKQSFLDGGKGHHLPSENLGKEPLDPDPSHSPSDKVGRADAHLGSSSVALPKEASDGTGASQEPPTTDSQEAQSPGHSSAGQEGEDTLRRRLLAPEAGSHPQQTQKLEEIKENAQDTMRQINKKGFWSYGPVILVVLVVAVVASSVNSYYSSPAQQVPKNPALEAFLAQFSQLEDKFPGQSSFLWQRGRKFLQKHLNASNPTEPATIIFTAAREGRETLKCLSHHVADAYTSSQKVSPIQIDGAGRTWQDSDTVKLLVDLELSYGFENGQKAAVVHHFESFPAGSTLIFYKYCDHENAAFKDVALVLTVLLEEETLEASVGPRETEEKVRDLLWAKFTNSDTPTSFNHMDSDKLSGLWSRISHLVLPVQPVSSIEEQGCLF

[16] = E. coli growth modulation, two-sided OD650, primary screen, E. coli filamentation project, strain DRC41, 24 h (AID 1093); details: OD650, 24 h, higher = more signal, called active from +8 up or from −8 down;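 further: MC1000 strain lacking acrAB efflux and sulA so SOS filamentation is blocked; test concentration not given here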
[17] = small-molecule microarray binders of probe aLefty2, primary screen, biochemical, biotinylated probe, 635/667 nm fluorescence (AID 1094); details: higher = more signal;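 further: score merges spot fluorescence near 667 nm with spot signal-to-noise ratio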
[18] = test system: Noggin (protein binding on small-molecule microarray); assay: Noggin binders on small-molecule microarray, primary screen, biochemical, 635/667 nm fluorescence (AID 1095); details: 635 nm fluorescence, higher = more signal;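 further: score merges 667 nm feature fluorescence with signal to noise over triplicate slides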
[19] = target: Neurogenic locus notch homolog protein 3 (Homo sapiens) (UniProt Q9UM47); assay: NOTCH3 binders on small-molecule microarray, primary screen, biochemical, 635/667 nm fluorescence (AID 1096); details: NOTCH3 binding, 635 nm fluorescence, higher = more signal
[20] = small-molecule microarray binders of probe aEGFR, primary screen, biochemical, biotinylated probe, 635/667 nm fluorescence (AID 1097); details: higher = more signal;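 further: probe is a biotinylated anti-EGFR antibody binding compounds printed on slides; score combines fluorescence near 667 nm and signal to noise of each spot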

SMILES	composite z-score [1]	composite z-score [2]	composite z-score [3]	composite z-score [4]	composite z-score [5]	composite z-score [6]	composite z-score [7]	z-score [8]	composite z-score [9]	composite z-score [10]	composite z-score [11]	z-score [12]	z-score [13]	z-score [14]	composite z-score [15]	z-score [16]	composite z-score [17]	composite z-score [18]	composite z-score [19]	composite z-score [20]
COC(=O)C(CC#Cc1ccc2c(c1)[C@]1(C(=O)N2)[C@H](c2ccc(O)cc2)N2[C@H](c3ccccc3)[C@H](c3ccccc3)OC(=O)[C@H]2[C@@H]1C(N)=O)C(=O)OC	0.659	-0.392	-0.168	-1.89	-1.06	-0.605	-0.777	-0.719 (inactive)	-0.611	-0.245	-1.37	-0.731 (inactive)	-0.55 (inactive)	-0.438 (inactive)	-0.759	2.23 (inactive)	-0.189	-2.58	-1.06	0.162
COc1ccc(C(=O)Nc2ccc(CN3C(=O)[C@]4(O[C@H](CCn5cc([C@H](O)c6ccccc6)nn5)[C@@H]([Si](C)(C)c5ccc(OC)cc5)[C@@H]4C)c4ccccc43)cc2)cc1	0.804	0.0963	-0.172	-0.161	-0.284	0.178	0.923	-0.855 (inactive)	0.198	-0.0994	0.466	-0.0933 (inactive)	-0.262 (inactive)	1.61 (inactive)	0.658	-0.615 (inactive)	0.101	0.341	-0.047	-0.169
CCCNC(=O)[C@@]1(Sc2ccc(C)cc2)CC(=O)N(Cc2ccccc2)[C@@H]1c1ccc(CO)cc1I	1.33	-0.0477	-0.0917	-0.008	0.367	0.848	1.23	-1.9 (inactive)	0.692	-0.0346	0.933	-1.09 (inactive)	-1.46 (inactive)	0.605 (inactive)	0.869	0.605 (inactive)	-0.0866	0.54	0.282	-0.11
CN(C)C(=O)[C@@]1(CCC(=O)OC(C)(C)C)COC(c2ccc(OCCCO)cc2)=N1	0.0486	0.0295	-0.0598	0.448	0.675	1.8	1.41	-0.977 (inactive)	0.267	-0.189	1.32	-0.321 (inactive)	-0.369 (inactive)	-0.501 (inactive)	3.78	0.771 (inactive)	0.112	0.74	0.0673	-0.122
CCOC(=O)C[C@H]1[C@H](OC(=O)Cc2ccc3c(c2)OCO3)[C@@H](NC(=O)c2ccccc2)c2cc(OCCCO)ccc2N1C(=O)c1ccccc1	-0.23	0.122	-0.0687	0.346	0.228	-0.109	0.895	-1.73 (inactive)	0.0452	-0.0237	0.267	-0.0172 (inactive)	-0.462 (inactive)	0.205 (inactive)	1.27	1.48 (inactive)	-0.166	0.53	0.713	-0.125
CC(=O)NCCCC[C@@H]1NC(=O)[C@@H]2C[C@H](C(=O)NCCCC[N+](C)(C)C)[C@H](c3cccc(OCCO)c3)N2C1=O	-0.239	1.05	-0.126	-0.194	-0.525	0.82	1.13	0.573 (inactive)	-0.204	-0.0645	-0.598	0.408 (inactive)	0.338 (inactive)	-0.465 (inactive)	-0.0272	-0.427 (inactive)	0.127	1.94	0.801	-0.162
O=C1NC(=O)C2C1C=CC(C(O)c1ccc3c(c1)OCO3)N2Nc1ccc(Cl)cc1Cl (stereo not given)	0.358	-0.173	-0.0274	0.218	1.22	1.73	0.543	1.28 (inactive)	0.176	-0.291	0.0405	-3.53 (inactive)	-0.462 (inactive)	0.142 (inactive)	2.94	-1.14 (inactive)	0.15	0.132	0.361	-0.108
CC(C)C(CO)N1C(=O)[C@@H]2[C@H]3C(=O)OCC=C[C@H]3OC23C=CCN(CCN2CCOCC2)C(=O)[C@@H]13 (stereo not given in full)	-0.565	-1.13	-0.166	-0.351	-0.868	0.0853	-0.428	-0.0357 (inactive)	-0.525	-0.538	0.598	1.21 (inactive)	0.0729 (inactive)	0.759 (inactive)	1.13	-0.455 (inactive)	-0.25	0.521	0.583	-0.244
COC(=O)[C@@]1(Cc2ccccc2)[C@H]2c3cc(C(=O)N(C)C)n(Cc4ccc(O)c(OC)c4)c3C[C@H]2CN1C(=O)c1ccccc1	0.709	1.36	0.0487	0.523	1.56	0.934	1.24	3.26 (inactive)	1.91	2.58	1.18	0.473 (inactive)	-0.455 (inactive)	0.836 (inactive)	2.74	0.195 (inactive)	-0.0203	-0.372	0.895	0.38
O=C1C[C@@](C(=O)O)(c2ccc([N+](=O)[O-])cc2)[C@@H](c2ccc(CO)cc2)N1CC12CC3CC(CC(C3)C1)C2	0.524	0.603	-0.009	0.527	1.13	1.38	1.12	-2.54 (inactive)	0.49	-0.196	1.54	0.629 (inactive)	-2.98 (inactive)	0.117 (inactive)	2.3	0.91 (inactive)	0.0446	0.257	0.857	0.06
CC(C)C(CO)N1C(=O)[C@@H]2[C@H]3C(=O)OCC=C[C@H]3OC23C=CCN(Cn2nnc4ccccc42)C(=O)[C@@H]13 (stereo not given in full)	0.449	-0.292	-0.192	-0.579	-1.06	-0.78	0.332	-0.194 (inactive)	-0.499	-0.137	-0.0697	1.14 (inactive)	1.13 (inactive)	0.779 (inactive)	0.704	0.701 (inactive)	-0.262	-2.09	-0.254	-0.2
CCOC(=O)C[C@H]1[C@H](OC(=O)c2cc3ccccc3oc2=O)[C@@H](NC(=O)c2ccc3ccccc3n2)c2cc(OCCCO)ccc2N1C(=O)c1ccc2ccccc2n1	1.37	0.14	-0.0342	0.936	0.114	-0.0114	1.06	-0.21 (inactive)	0.787	0.177	0.295	-0.157 (inactive)	0.291 (inactive)	-0.273 (inactive)	0.648	1.5 (inactive)	-0.0773	1.03	1.12	0.183
COc1ccc(C#Cc2ccc3c(c2)[C@]2(C(=O)N3)[C@H](c3ccc(OCCO)cc3)N3[C@H](c4ccccc4)[C@H](c4ccccc4)OC(=O)[C@H]3[C@@H]2C(=O)N2CCN(c3ncccn3)CC2)cc1	-0.176	0.07	-0.093	0.344	1.2	-0.132	0.135	0.781 (inactive)	-0.0006	-0.318	0.61	1.86 (inactive)	1.23 (inactive)	4.94 (inactive)	1.51	2.6 (inactive)	-0.105	0.346	0.824	-0.0928
C[N+](C)(C)CCCC[C@@H]1NC(=O)[C@@H]2C[C@H](C(=O)O)[C@H](c3cccc(OCCO)c3)N2C1=O	0.846	0.0439	-0.179	-0.372	-0.821	-0.0567	1.1	-0.112 (inactive)	-0.184	-0.245	0.583	0.852 (inactive)	-1.13 (inactive)	0.167 (inactive)	0.423	0.817 (inactive)	-0.175	0.601	-0.78	-0.175
CC(C)[Si](C#C[Si](C(C)C)(C(C)C)C(C)C)(O[C@H](C)c1cn(Cc2cccc(Cl)c2)nn1)C(C)C	-0.333	-0.0681	-0.123	0.316	0.496	0.528	0.94	-1.14 (inactive)	0.323	-0.0994	1.36	0.487 (inactive)	0.115 (inactive)	-0.318 (inactive)	1.04	2.18 (inactive)	-0.148	0.52	0.902	0.0192
Cc1ccccc1C(O)C1C=CC2C(=O)N(Cc3ccccc3)C(=O)C2N1n1cnnc1 (stereo not given)	-0.281	0.34	-0.0085	0.304	1.02	1.03	0.92	0.253 (inactive)	0.475	0.0053	0.601	-1.26 (inactive)	0.658 (inactive)	-0.796 (inactive)	2.38	-0.0518 (inactive)	0.0873	0.162	1.05	0.045
CCCC=C(CCC)[C@@H](NS(=O)(=O)CC)c1ccccc1	-0.14	-0.534	0.0583	0.576	1.15	0.808	1.09	1.33 (inactive)	0.725	-0.0645	1.17	0.472 (inactive)	1.22 (inactive)	0.565 (inactive)	2.57	-0.66 (inactive)	0.195	0.222	1.16	0.0093
CCOC(=O)C[C@H]1[C@H](OC(=O)Cc2ccc3c(c2)OCO3)[C@@H](NC(=O)c2ccccc2)c2cc(OCCCO)ccc2N1C(=O)c1ccc2ccccc2n1	-0.146	-0.183	-0.147	0.352	0.671	0.485	0.55	-4.6 (inactive)	0.0323	-0.175	0.4	-2.25 (inactive)	-1.2 (inactive)	-0.433 (inactive)	1.13	1.45 (inactive)	-0.0179	0.196	0.0199	-0.147
